Our source for the growth values is PubChem BioAssay (NCI).

Molecules are shown by their SMILES. Compounds without any hit were thinned out: in the full panel of roughly 83,000, 20% have a hit.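 Method: cells in 96-well plates; compound added at one concentration; 48 h incubation; percent growth measured; values under 10 scored active.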 Activity calls are given as the source filed them.

This test has as its system NCI-H23 lung. In words: NCI-60 one-dose screen, 48 h (100 = growth as untreated, 0 = no growth, -100 = all killed). The following applies: 10 µM unless noted.
As for `COc1ccc(-c2cn(-c3ccccc3)c(-c3ccccc3)n2)cc1OC`, the growth was 75.7% (inactive). Then `O=c1ccn(C2OC(CO)C(O)C2F)c(=O)[nH]1` (stereo not given), with 90.5% (inactive); and `c1ccc(N2CCN(c3nncc4ccccc34)CC2)nc1`, with 105% (inactive). With `CCOc1ccccc1C(=O)OCC(=O)Nc1cccc(S(=O)(=O)N(C)C)c1`, the growth was 101% (inactive).

In the case of `O=[N+]([O-])c1ccc(N/N=C\c2ccccc2[N+](=O)[O-])nc1`, the growth was 98.2% (inactive). On to `O[C@@H]1Cc2ccc3ccccc3c2N[C@H](c2ccoc2)C1`, for which the growth is 96.6% (inactive).

Turning to `CCOC(=O)/C=C(/C)Sc1cc(O)c2ccccc2c1O`, the growth is -71.4% (active).

For `CCc1ccc(CCN2C(=O)c3ccccc3C2=O)nc1`, the growth was 112% (inactive).

For the molecule `O=C1C(=O)c2ccc(Br)cc2-c2cc(Br)ccc21`, the growth is 42% (inactive). Consider `COc1cc(/C=C/C(=O)N2CCN(C(=O)/C=C/c3ccccc3)CC2)cc(OC)c1OC`, for which the growth is 108% (inactive). In the case of `Cc1nn(-c2ccc(Cl)cc2)c2nc3c(nc12)C(=O)c1ccccc1-3`, the growth is 61.7% (inactive).

For `COc1cc(C2NC(c3ccc(Cl)cc3)C(C)/C(=N/NC(N)=S)C2C)cc(OC)c1OC` (stereo not given), the growth is 92.6% (inactive). Regarding `COC(=O)c1ccc2c(c1)nc(-c1ccc(O)c(OC)c1)n2-c1cc(C(C)(C)C)[nH]n1`, the growth is 93.3% (inactive). Under `COC(=O)[C@]1(C(C)C)N[C@H](c2cn(-c3ccccc3)nc2-c2ccccc2)[C@@H]2C(=O)N(c3ccc(Cl)cc3)C(=O)[C@@H]21` stands 92.9% (inactive); under `C[n+]1c2ccccc2c(NC2CCNCC2)c2[nH]c3ccccc3c21`, 3.72% (active).
